# Results: PubChem BioAssay (NCATS)
# Inconclusive results are not listed. Where a call stands in place of a potency, no number is given. The source made the active and inactive calls. Calls come from the whole dose curve; as a rule, active = well fitted curve in the direction sought with a large enough effect; inconclusive = small, poorly fitted or top-dose-only effect, or another doubt; inactive = no such curve, though single readings can be large; an effect the other way counts as inactive or inconclusive.
# Assays:
# [1] = S16 Schwann cell viability assay (CellTiter-Glo assay) (AID 624031); conditions: S16 rat Schwann cells viability, 24 h; series mostly up to 25.7 µM;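 note: native untransfected S16 rat Schwann cells; cellular ATP luminescence as a viability measure; nearly all actives have a fitted effect of over 70% in size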
# Procedure, shortened: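 Cells were seeded at 500-750 per well in phenol red-free DMEM with 10% FBS and left overnight. Compounds or DMSO were pinned in, incubation ran 24 h at 37 °C/5% CO2, then CellTiter-Glo reagent was added and luminescence measured.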
# [2] = S16 Schwann cell PMP22 intronic element firefly luciferase assay (AID 624032); conditions: S16 rat Schwann cells, PMP22 element FLuc, 24 h; series mostly up to 25.7 µM; note: nearly all actives have a fitted effect of over 30% in size; note: potency is the fitted concentration of half-maximal effect
# Procedure, shortened: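 Rat S16 Schwann cells stably carrying firefly luciferase driven by a PMP22 intronic element, in 10% FBS, treated 24 h at 37 C. ONE-Glo luminescence normalized to PTC124 control and DMSO (0%); curves classed by r2, magnitude and activity.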
# ATS95 = test: qHTS profiling for inhibitors of Plasmodium falciparum proliferation (AID 504749); note: nearly all actives have a fitted effect of over 60% in size; note: potency is the fitted concentration of half-maximal effect; conditions: P. falciparum in erythrocytes, SYBR Green DNA, 72 h; series mostly up to 12.8 µM
# Procedure, shortened: (§1)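 P. falciparum-infected erythrocytes (0.3% parasitemia, 2.5% hematocrit) incubated with compound 72 h at 37 C, 5% CO2. Parasite DNA detected by SYBR Green after lysis, overnight at room temperature; normalised to 0.29 uM artemisinin and DMSO.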
# CP185 = test: as above; conditions: P. falciparum in erythrocytes, SYBR Green DNA, 72 h; series mostly up to 12.8 µM
# Procedure, shortened: as §1
# CP194 = test: as above; conditions: P. falciparum in erythrocytes, SYBR Green DNA, 72 h; series mostly up to 12.8 µM
# Procedure, shortened: as §1
# CP215 = test: as above; conditions: P. falciparum in erythrocytes, SYBR Green DNA, 72 h; series mostly up to 28.7 µM
# Procedure, shortened: as §1
# CP217 = test: as above; conditions: P. falciparum in erythrocytes, SYBR Green DNA, 72 h; series mostly up to 12.8 µM
# Procedure, shortened: as §1
# CP237 = test: as above; conditions: P. falciparum in erythrocytes, SYBR Green DNA, 72 h; series mostly up to 12.8 µM
# Procedure, shortened: as §1
# CP256 = test: as above; conditions: P. falciparum in erythrocytes, SYBR Green DNA, 72 h; series mostly up to 12.8 µM
# Procedure, shortened: as §1
# CP262 = test: as above; conditions: P. falciparum in erythrocytes, SYBR Green DNA, 72 h; series mostly up to 12.8 µM
# Procedure, shortened: as §1
# CP269 = test: as above; conditions: P. falciparum in erythrocytes, SYBR Green DNA, 72 h; series mostly up to 12.8 µM
# Procedure, shortened: as §1
# CP305 = test: as above; conditions: P. falciparum in erythrocytes, SYBR Green DNA, 72 h; series mostly up to 12.8 µM
# Procedure, shortened: as §1
# CP325 = test: as above; conditions: P. falciparum in erythrocytes, SYBR Green DNA, 72 h; series mostly up to 12.8 µM
# Procedure, shortened: as §1
# CP329 = test: as above; conditions: P. falciparum in erythrocytes, SYBR Green DNA, 72 h; series mostly up to 12.8 µM
# Procedure, shortened: as §1
# CP335 = test: as above; conditions: P. falciparum in erythrocytes, SYBR Green DNA, 72 h; series mostly up to 12.8 µM
# Procedure, shortened: as §1
# DIV30 = test: as above; conditions: P. falciparum in erythrocytes, SYBR Green DNA, 72 h; series mostly up to 12.8 µM
# Procedure, shortened: as §1
# JCK = test: as above; conditions: P. falciparum in erythrocytes, SYBR Green DNA, 72 h; series mostly up to 12.8 µM
# Procedure, shortened: as §1
# PC26 = test: as above; conditions: P. falciparum in erythrocytes, SYBR Green DNA, 72 h; series mostly up to 12.8 µM
# Procedure, shortened: as §1
# SC27B = test: as above; conditions: P. falciparum in erythrocytes, SYBR Green DNA, 72 h; series mostly up to 12.8 µM
# Procedure, shortened: as §1
# TAB113 = test: as above; conditions: P. falciparum in erythrocytes, SYBR Green DNA, 72 h; series mostly up to 12.8 µM
# Procedure, shortened: as §1
Compound,Potency [1],Potency [2],Potency (ATS95),Potency (CP185),Potency (CP194),Potency (CP215),Potency (CP217),Potency (CP237),Potency (CP256),Potency (CP262),Potency (CP269),Potency (CP305),Potency (CP325),Potency (CP329),Potency (CP335),Potency (DIV30),Potency (JCK),Potency (PC26),Potency (SC27B),Potency (TAB113)
CC[C@@]12CCCN3CCc4c(n(c5ccccc45)C(=O)C1)[C@H]32,inactive,inactive,inactive,inactive,inactive,inactive,inactive,inactive,inactive,inactive,inactive,inactive,inactive,inactive,inactive,inactive,inactive,inactive,inactive,inactive
N[C@@H](CO)C(=O)NNCc1ccc(O)c(O)c1O,–,inactive,inactive,inactive,inactive,inactive,inactive,inactive,inactive,inactive,inactive,inactive,inactive,inactive,inactive,inactive,inactive,inactive,inactive,inactive
CN(C)[C@@H]1C(=O)C(C(N)=O)=C(O)[C@]2(O)C(=O)C3=C(O)c4c(O)ccc(Cl)c4[C@H](O)[C@H]3C[C@@H]12,inactive,inactive,–,inactive,inactive,inactive,inactive,–,inactive,inactive,inactive,inactive,inactive,inactive,–,inactive,inactive,inactive,inactive,inactive
CCCN[C@@H](C)C(=O)Nc1ccccc1C,inactive,inactive,inactive,inactive,inactive,inactive,inactive,inactive,inactive,inactive,inactive,inactive,inactive,inactive,inactive,inactive,inactive,inactive,inactive,inactive
C[C@@H]1c2cccc(O)c2C(O)=C2C(=O)[C@@]3(O)C(O)=C(C(N)=O)C(=O)[C@@H](N(C)C)[C@@H]3[C@@H](O)[C@@H]21,inactive,inactive,–,–,–,inactive,inactive,–,–,inactive,–,–,–,inactive,4260 nM (active),–,inactive,–,–,–
CC(=O)OCC1=C(C(=O)O)N2C(=O)[C@@H](NC(=O)CSc3ccncc3)[C@@H]2SC1,inactive,inactive,inactive,inactive,inactive,inactive,inactive,inactive,inactive,inactive,inactive,inactive,inactive,inactive,inactive,inactive,inactive,inactive,inactive,inactive
CO[C@]1(NC(=O)CSCC#N)C(=O)N2C(C(=O)O)=C(CSc3nnnn3C)CS[C@H]21,inactive,inactive,inactive,inactive,inactive,inactive,inactive,inactive,inactive,inactive,inactive,inactive,inactive,inactive,inactive,inactive,inactive,inactive,inactive,inactive
C[C@@H](CCc1ccccc1)NC[C@H](O)c1ccc(O)c(C(N)=O)c1,inactive,inactive,inactive,inactive,inactive,inactive,inactive,inactive,inactive,inactive,inactive,inactive,inactive,inactive,inactive,–,inactive,inactive,inactive,inactive
NC(=O)c1cc[n+](CC2=C(C(=O)O)N3C(=O)[C@@H](NC(=O)[C@H](c4ccccc4)S(=O)(=O)[O-])[C@@H]3SC2)cc1,inactive,inactive,3550 nM (active),–,–,–,–,1410 nM (active),3550 nM (active),inactive,1610 nM (active),2560 nM (active),4550 nM (active),–,1610 nM (active),2280 nM (active),4470 nM (active),1810 nM (active),2510 nM (active),1780 nM (active)
CCCN(CCC)C(=O)[C@@H](CCC(=O)O)NC(=O)c1ccccc1,inactive,inactive,inactive,inactive,inactive,inactive,inactive,inactive,inactive,inactive,inactive,inactive,inactive,inactive,inactive,inactive,inactive,inactive,inactive,inactive
CC(C)(C)NC[C@H](O)c1cc(O)cc(O)c1,inactive,–,inactive,inactive,inactive,inactive,inactive,inactive,inactive,–,inactive,inactive,inactive,inactive,inactive,inactive,inactive,inactive,inactive,inactive
O=C(c1ccccc1)c1ccc2n1CC[C@H]2C(=O)O,inactive,inactive,inactive,inactive,inactive,inactive,inactive,inactive,inactive,inactive,inactive,inactive,inactive,inactive,inactive,inactive,inactive,inactive,inactive,inactive
CC[C@]1(C)CC(=O)NC1=O,inactive,inactive,inactive,inactive,inactive,inactive,inactive,inactive,inactive,inactive,inactive,inactive,inactive,inactive,inactive,inactive,inactive,inactive,inactive,inactive
O=C(C1CCCCC1)N1CC(=O)N2CCc3ccccc3[C@@H]2C1,inactive,36100 nM (active),–,–,–,–,–,–,–,–,–,–,–,–,–,–,–,–,–,–
C[C@@H]1COc2c(N3CCN(C)CC3)c(F)cc3c(=O)c(C(=O)O)cn1c23,inactive,inactive,inactive,inactive,inactive,inactive,inactive,inactive,inactive,inactive,inactive,inactive,inactive,inactive,inactive,inactive,inactive,inactive,inactive,inactive
CCn1cc(C(=O)O)c(=O)c2cc(F)c(N3CCN[C@@H](C)C3)c(F)c21,inactive,inactive,inactive,inactive,inactive,inactive,inactive,inactive,inactive,inactive,inactive,–,–,inactive,–,inactive,–,inactive,inactive,–
CC(C)NC[C@H](O)c1cc(O)cc(O)c1,inactive,–,inactive,inactive,inactive,inactive,inactive,inactive,inactive,inactive,inactive,inactive,inactive,inactive,inactive,inactive,inactive,inactive,inactive,inactive
CO/N=C(\C(=O)N[C@@H]1C(=O)N2C(C(=O)O)=C(COC(C)=O)CS[C@@H]12)c1csc(N)n1,inactive,inactive,inactive,inactive,inactive,inactive,inactive,inactive,inactive,inactive,inactive,inactive,inactive,inactive,inactive,inactive,inactive,inactive,inactive,inactive
NC(=O)OC[C@H](O)COc1ccc(Cl)cc1,inactive,inactive,inactive,inactive,inactive,inactive,inactive,inactive,inactive,inactive,inactive,inactive,inactive,inactive,inactive,inactive,inactive,inactive,inactive,inactive
C[n+]1ccccc1/C=N\O,inactive,inactive,inactive,inactive,inactive,inactive,inactive,inactive,inactive,inactive,inactive,inactive,inactive,inactive,inactive,inactive,inactive,inactive,inactive,inactive
CC(=O)Nc1c(I)c(C(=O)N[C@H]2[C@@H](O)[C@H](O)[C@H](CO)O[C@@H]2O)c(I)c(N(C)C(C)=O)c1I,inactive,inactive,inactive,inactive,inactive,inactive,inactive,inactive,inactive,inactive,inactive,inactive,inactive,inactive,inactive,inactive,inactive,inactive,inactive,inactive
CCN[C@@H]1C[C@H](C)S(=O)(=O)c2sc(S(N)(=O)=O)cc21,–,inactive,inactive,inactive,inactive,inactive,inactive,inactive,inactive,inactive,inactive,inactive,inactive,inactive,inactive,inactive,inactive,inactive,inactive,inactive
